Data from PubChem BioAssay (EPA / NIEHS).
Inconclusive results are not listed. Calls of active or inactive are those of the source. How the source made its calls: active means hit-call score of the fitted dose curve at least 0.9, where 1 is the maximum; inconclusive means response in the unintended direction; inactive means score below 0.9.

These molecules were tested on glucuronosyltransferase (UGT1A1), UGT1A1 (gene 54658) (assay: CLD_UGT1A1_6hr: CellzDirect (CLD) Gene Expression Assay for glucuronosyltransferase (UGT1A1) at 6 hours (AID 2283672)).
Method: CLD_6hr is a cell-based, multiplexed-readout assay that uses hepatocyte, a human liver primary cell, with measurements taken at 6 hours after chemical dosing in a 96-well plate.CLD_UGT1A1_6hr is one of 16 assay component(s) measured or calculated from the CLD_6hr assay. It is designed to make measurements of mRNA induction, a form of inducible reporter, as detected with chemiluminescence signals by Quantitative Nuclease Protection Assay (qNPA) technology.Data from the assay component CLD_UGT1A1_6hr was analyzed at the endpoint, CLD_UGT1A1_6hr, in the positive analysis fitting direction relative to DMSO as the negative control and baseline of activity. Using a type of inducible reporter, gain-of-signal activity can be used to understand changes in the reporter gene as they relate to the gene UGT1A1. Furthermore, this assay endpoint can be referred to as a primary readout. To generalize the intended target to other relatable targets, this assay endpoint is annotated to the transferase intended target family, where subfamily is glucuronosyltransferase.
Human hepatocyte cultures were treated daily for two consecutive days with fresh dosing solutions containing appropriate concentrations of the 320 ToxCast chemicals (chemical identities were blinded to CellzDirect and other ToxCast collaborators), vehicle control (0.2% DMSO), and positive control inducers as summarized in Table 1. Due to the large number of treatment groups and chemicals examined, the ToxCast chemicals were divided into two groups (spanning two independent cultures of hepatocytes from separate donor preparations (Hu778: ToxCast plates 1 and 2; Hu776: ToxCast plates 3 and 4). Each preparation of human hepatocyte cultures was treated with respective vehicle control, medium only control, set of six positive controls/reference chemicals for the five hepatic receptor pathways, and a subset of eight of the ToxCast chemicals (indoxacarb, pyrithiobac-sodium, norflurazon, cyhalofop-butyl, methomyl, thiram, acetochlor, and propiconazole). These replicate data, coupled with internal replicates designed within the blinded ToxCast chemical library, provided additional data to evaluate interindividual differences between hepatocyte preparations and their potential impact on chemical profiles.Cell morphology and integrity were evaluated using phase-contrast microscopy as an indicator of hepatocyte cell health (Tyson & Green, 1987). Cultures for each treatment group (i.e., media, vehicle [0.2% DMSO], positive control inducers [multiple concentrations], and the ToxCast chemicals [multiple concentrations]) were observed and cell morphology was assessed relative to vehicle control cultures at each harvest time point (0, 6, 24, or 48 h). […] Images were evaluated at the conclusion of the study to assess changes in cell integrity and account for the effects of chemical exposure on uncharacteristic changes in concentration-dependent gene expression profiles. The results from these determinations of apparent cytotoxicity were annotated (yes/no) alongside the corresponding qNPA data for reference.At the conclusion of each treatment period, hepatocyte cultures (96-well) were washed with 1 volume of HBSS, lysed by addition of 25 ul ArrayPlate lysis buffer (HTG, Tucson, AZ), and 70 ul/well of Denaturation Oil, denatured by incubation at 95C for 10 min, and frozen at approximately -70C until analysis by nuclease protection assay (qNPA) (Roberts et al., 2007). For qNPA analysis, cell lysates were thawed at 50C for approximately 30 min, qNPA probes were added, and samples were incubated at 95C for 10 min to begin the detection process by denaturing the target RNA, dissociating the duplexes and secondary structure hybridization. At the conclusion of the hybridization period, S1 nuclease reagent was added to each sample to digest all nonprotected nucleotides at 50C for 60-90 min. […]

| Structure (SMILES) | outcome |
| --- | --- |
| CCOP(=S)(OCC)Oc1ccc([N+](=O)[O-])cc1 | inactive |
| CC(COc1ccc(Oc2ccccc2)cc1)Oc1ccccn1 (stereo not given) | inactive |
| CNC(=O)ON=C(C)SC | inactive |
| O=c1ccc(=O)[nH][nH]1 | inactive |
| C=C(C)[C@H]1Cc2c(ccc3c2O[C@@H]2COc4cc(OC)c(OC)cc4[C@@H]2C3=O)O1 | inactive |
| CSc1nc(NC(C)C)nc(NC(C)C)n1 | inactive |
| CNc1cnn(-c2cccc(C(F)(F)F)c2)c(=O)c1Cl | inactive |
| COc1cccc(C(=O)NN(C(=O)c2cc(C)cc(C)c2)C(C)(C)C)c1C | inactive |
| CC[C@H](C)[C@H]1O[C@]2(C=C[C@@H]1C)C[C@@H]1C[C@@H](C/C=C(\C)[C@@H](O[C@H]3C[C@H](OC)[C@@H](O[C@H]4C[C@H](OC)[C@@H](NC)[C@H](C)O4)[C@H](C)O3)[C@@H](C)/C=C/C=C3\CO[C@@H]4[C@H](O)C(C)=C[C@@H](C(=O)O1)[C@]34O)O2 | inactive |
| CNC(=O)ON=C(SC)C(=O)N(C)C | inactive |
| CCc1cccc(C)c1N(C(=O)CCl)C(C)COC (stereo not given) | inactive |
| Nc1nc(N)nc(NC2CC2)n1 | inactive |
| CC(C1CC1)C(O)(Cn1cncn1)c1ccc(Cl)cc1 (stereo not given) | inactive |
| CCc1cccc(CC)c1N(COC)C(=O)CCl | inactive |
| CC1(C(=O)Nc2ccc(O)c(Cl)c2Cl)CCCCC1 | inactive |
| CC(C)[C@H](C(=O)O[C@H](C#N)c1cccc(Oc2ccccc2)c1)c1ccc(Cl)cc1 | inactive |
| COP(=O)(OC)OC(Br)C(Cl)(Cl)Br (stereo not given) | inactive |
| C[N+]1(C)CCCCC1 | inactive |
| CCC(=NOC/C=C/Cl)C1=C(O)CC(C2CCOCC2)CC1=O (stereo not given) | inactive |
| Cc1cc(C2CC2)nc(Nc2ccccc2)n1 | inactive |

| Structure (SMILES) | outcome |
| --- | --- |
| O=C(O)c1cc(Oc2ccc(C(F)(F)F)cc2Cl)ccc1[N+](=O)[O-] | inactive |
| CCCCN(CC)c1c([N+](=O)[O-])cc(C(F)(F)F)cc1[N+](=O)[O-] | inactive |
| COP(=O)(OC)C(O)C(Cl)(Cl)Cl (stereo not given) | inactive |
| COc1ccc(C(=CC(=O)N2CCOCC2)c2ccc(Cl)cc2)cc1OC | inactive |
| C[Si](Cn1cncn1)(c1ccc(F)cc1)c1ccc(F)cc1 | inactive |
| CCc1cnc(C2=NC(C)(C(C)C)C(=O)N2)c(C(=O)O)c1 (stereo not given) | inactive |
| CC(C)N(C(=O)SCC(Cl)=C(Cl)Cl)C(C)C | inactive |
| Cc1ccn2nc(S(=O)(=O)Nc3c(F)cccc3F)nc2n1 | inactive |
| CC(C)=CC1C(C(=O)OCN2C(=O)C3=C(CCCC3)C2=O)C1(C)C (stereo not given) | inactive |
| COP(=O)(NC(C)=O)SC (stereo not given) | inactive |
| CCOP(=S)(OCC)SCCSCC | inactive |
| CCC(CC)Nc1c([N+](=O)[O-])cc(C)c(C)c1[N+](=O)[O-] | inactive |
| CCCOCC(=Nc1ccc(Cl)cc1C(F)(F)F)n1ccnc1 | inactive |
| CON=C(C(=O)OC)c1ccccc1CON=C(C)c1cccc(C(F)(F)F)c1 | inactive |
| CCOP(=S)(OCC)Oc1ccc2c(C)c(Cl)c(=O)oc2c1 | inactive |
| CCOP(=O)(SC(C)CC)N1CCSC1=O (stereo not given) | inactive |
| CN(C)NC(=O)CCC(=O)O | inactive |
| CCCSP(=O)(OCC)SCCC | inactive |
| CCOP(=S)(OCC)OC(Cl)C(Cl)(Cl)Cl (stereo not given) | inactive |
| CNC(=O)Oc1cccc2c1OC(C)(C)O2 | inactive |
